PMC7862700, “An all-to-all approach to the identification of sequence-specific readers for epigenetic DNA modifications on cytosine”

What was measured:
Test in all cases: DAPPL (digital affinity profiling via proximity ligation, sequencing); 10 mM Tris-HCl pH 7.5, 50 mM NaCl, 1 mM DTT, 4% glycerol, room temperature, 30 min; GST-TFs on glutathione beads, 16-mer random dsDNA library, 0.1% formaldehyde crosslink after washing; high values mean tight binding
FEV = molecular target: T1, FEV (Homo sapiens, UniProt Q99581 1-238); conditions: protein: recombinant; tags: N-terminal GST; dsDNA, one strand shown
T1 sequence: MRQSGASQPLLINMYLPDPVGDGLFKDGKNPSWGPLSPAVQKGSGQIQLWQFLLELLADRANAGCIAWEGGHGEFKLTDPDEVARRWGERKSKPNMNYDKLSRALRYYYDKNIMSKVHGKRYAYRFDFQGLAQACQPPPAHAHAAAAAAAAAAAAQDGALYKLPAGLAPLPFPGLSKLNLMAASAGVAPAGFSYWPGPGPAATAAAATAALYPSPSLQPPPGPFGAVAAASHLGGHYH
How it was run: (§1)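 Binding signal is each hexamer's read frequency for a factor divided by its frequency in the tag-only sample. The factors were GST-fused human transcription factors from yeast, captured on glutathione beads, DNA-barcoded and pooled with that sample. Pools were incubated with 200 nmole of a random double-stranded 16-mer DNA library in Tris/NaCl/DTT/glycerol buffer at room temperature for 30 min, then washed, crosslinked with 0.1% formaldehyde, proximity-ligated with BsaI/T4 ligase (1 h, 37 °C), PCR-amplified and sequenced on an Illumina NextSeq500.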

ETV5 = ETV5 (Homo sapiens, UniProt P41161 1-510); conditions: protein: recombinant; tags: N-terminal GST; dsDNA, one strand shown
How it was run: as §1

HSF1 = HSF1 (Homo sapiens, UniProt Q00613 1-529); conditions: protein: recombinant; tags: N-terminal GST; chain copies: 3; dsDNA, one strand shown
How it was run: as §1

SPIC = molecular target: T2, SPIC (Homo sapiens, UniProt Q8N5J4 1-248); conditions: protein: recombinant; tags: N-terminal GST; dsDNA, one strand shown
T2 sequence: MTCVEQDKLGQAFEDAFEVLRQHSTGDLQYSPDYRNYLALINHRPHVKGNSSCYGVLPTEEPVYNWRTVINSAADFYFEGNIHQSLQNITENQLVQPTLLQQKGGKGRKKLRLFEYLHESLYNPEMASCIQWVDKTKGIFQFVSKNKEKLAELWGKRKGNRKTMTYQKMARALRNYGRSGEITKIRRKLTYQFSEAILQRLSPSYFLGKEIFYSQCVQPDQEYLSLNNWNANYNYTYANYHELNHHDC
How it was run: as §1

ELF4 = ELF4 (Homo sapiens, UniProt Q99607 1-663); conditions: protein: recombinant; tags: N-terminal GST; dsDNA, one strand shown
How it was run: as §1

ELK4 = molecular target: T3, ELK4 (Homo sapiens, UniProt P28324-2 1-405); conditions: protein: recombinant; tags: N-terminal GST; dsDNA, one strand shown
T3 sequence: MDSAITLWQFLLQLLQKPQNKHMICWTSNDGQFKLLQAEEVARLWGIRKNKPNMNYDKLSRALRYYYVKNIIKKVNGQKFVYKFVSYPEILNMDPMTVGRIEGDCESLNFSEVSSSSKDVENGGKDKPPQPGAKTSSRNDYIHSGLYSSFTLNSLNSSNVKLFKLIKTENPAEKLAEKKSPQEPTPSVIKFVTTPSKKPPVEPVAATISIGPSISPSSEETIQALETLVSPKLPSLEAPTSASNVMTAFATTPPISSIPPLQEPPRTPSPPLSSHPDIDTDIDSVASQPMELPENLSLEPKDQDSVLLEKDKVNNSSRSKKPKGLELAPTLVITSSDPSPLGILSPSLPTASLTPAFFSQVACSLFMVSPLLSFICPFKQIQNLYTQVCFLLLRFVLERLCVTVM
How it was run: as §1

ETV2 = molecular target: T4, ETV2 (Homo sapiens, UniProt O00321 1-342); conditions: protein: recombinant; tags: N-terminal GST; dsDNA, one strand shown
T4 sequence: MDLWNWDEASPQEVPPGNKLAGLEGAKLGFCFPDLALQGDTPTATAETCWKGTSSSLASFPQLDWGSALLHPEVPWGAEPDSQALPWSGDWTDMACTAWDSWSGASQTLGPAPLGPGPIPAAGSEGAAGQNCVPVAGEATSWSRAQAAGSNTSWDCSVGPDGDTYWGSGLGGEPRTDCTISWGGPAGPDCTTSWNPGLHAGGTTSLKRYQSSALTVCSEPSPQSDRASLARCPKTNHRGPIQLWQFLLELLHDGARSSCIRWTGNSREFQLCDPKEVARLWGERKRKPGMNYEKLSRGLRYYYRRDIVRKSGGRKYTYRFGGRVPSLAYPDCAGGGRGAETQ
How it was run: as §1

ELF3 = molecular target: T5, ELF3 (Homo sapiens, UniProt P78545 1-371); conditions: protein: recombinant; tags: N-terminal GST; dsDNA, one strand shown
T5 sequence: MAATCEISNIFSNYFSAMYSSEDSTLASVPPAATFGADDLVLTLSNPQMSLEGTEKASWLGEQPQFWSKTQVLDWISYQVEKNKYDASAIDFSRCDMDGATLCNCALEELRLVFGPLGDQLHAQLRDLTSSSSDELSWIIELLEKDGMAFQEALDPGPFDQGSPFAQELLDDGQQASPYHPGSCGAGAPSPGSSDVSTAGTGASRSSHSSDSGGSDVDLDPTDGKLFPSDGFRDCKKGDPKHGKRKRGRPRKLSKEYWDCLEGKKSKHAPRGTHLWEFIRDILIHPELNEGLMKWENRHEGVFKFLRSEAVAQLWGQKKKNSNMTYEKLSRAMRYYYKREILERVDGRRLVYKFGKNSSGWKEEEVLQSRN
How it was run: as §1

CRX = CRX (Homo sapiens, UniProt O43186 1-299); conditions: protein: recombinant; tags: N-terminal GST; dsDNA, one strand shown
How it was run: as §1

ETV1 = ETV1 (Homo sapiens, UniProt P50549 1-477); conditions: protein: recombinant; tags: N-terminal GST; dsDNA, one strand shown
How it was run: as §1

ERF = molecular target: T6, ERF (Homo sapiens, UniProt P50548 1-548); conditions: protein: recombinant; tags: N-terminal GST; dsDNA, one strand shown
T6 sequence: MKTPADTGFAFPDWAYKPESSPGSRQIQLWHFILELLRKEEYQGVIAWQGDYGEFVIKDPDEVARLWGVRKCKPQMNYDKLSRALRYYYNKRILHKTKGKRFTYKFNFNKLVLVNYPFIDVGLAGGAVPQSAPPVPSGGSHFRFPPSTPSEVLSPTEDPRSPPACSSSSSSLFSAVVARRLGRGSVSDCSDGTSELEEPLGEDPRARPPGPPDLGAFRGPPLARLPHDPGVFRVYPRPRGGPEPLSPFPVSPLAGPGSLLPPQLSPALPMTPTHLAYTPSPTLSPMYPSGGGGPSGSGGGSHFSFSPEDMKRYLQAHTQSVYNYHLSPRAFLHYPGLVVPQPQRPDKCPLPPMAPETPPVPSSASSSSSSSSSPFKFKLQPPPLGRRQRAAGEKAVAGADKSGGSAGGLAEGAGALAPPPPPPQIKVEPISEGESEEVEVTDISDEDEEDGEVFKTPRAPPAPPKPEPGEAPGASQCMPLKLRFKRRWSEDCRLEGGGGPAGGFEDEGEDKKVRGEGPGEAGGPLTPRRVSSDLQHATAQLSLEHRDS
How it was run: as §1

ETV3L = molecular target: T7, ETV3L (Homo sapiens, UniProt Q6ZN32 1-361); conditions: protein: recombinant; tags: N-terminal GST; dsDNA, one strand shown
T7 sequence: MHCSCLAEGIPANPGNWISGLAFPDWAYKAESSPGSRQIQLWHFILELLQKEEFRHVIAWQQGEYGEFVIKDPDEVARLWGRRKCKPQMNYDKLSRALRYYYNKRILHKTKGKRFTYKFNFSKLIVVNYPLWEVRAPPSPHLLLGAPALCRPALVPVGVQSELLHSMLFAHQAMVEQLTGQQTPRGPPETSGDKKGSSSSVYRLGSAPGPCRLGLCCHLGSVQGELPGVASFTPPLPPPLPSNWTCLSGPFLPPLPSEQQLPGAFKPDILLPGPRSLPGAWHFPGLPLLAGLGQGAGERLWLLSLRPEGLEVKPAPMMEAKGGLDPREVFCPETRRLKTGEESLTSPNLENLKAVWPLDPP
How it was run: as §1

ETS2 = molecular target: T8, ETS2 (Homo sapiens, UniProt P15036 1-469); conditions: protein: recombinant; tags: N-terminal GST; dsDNA, one strand shown
T8 sequence: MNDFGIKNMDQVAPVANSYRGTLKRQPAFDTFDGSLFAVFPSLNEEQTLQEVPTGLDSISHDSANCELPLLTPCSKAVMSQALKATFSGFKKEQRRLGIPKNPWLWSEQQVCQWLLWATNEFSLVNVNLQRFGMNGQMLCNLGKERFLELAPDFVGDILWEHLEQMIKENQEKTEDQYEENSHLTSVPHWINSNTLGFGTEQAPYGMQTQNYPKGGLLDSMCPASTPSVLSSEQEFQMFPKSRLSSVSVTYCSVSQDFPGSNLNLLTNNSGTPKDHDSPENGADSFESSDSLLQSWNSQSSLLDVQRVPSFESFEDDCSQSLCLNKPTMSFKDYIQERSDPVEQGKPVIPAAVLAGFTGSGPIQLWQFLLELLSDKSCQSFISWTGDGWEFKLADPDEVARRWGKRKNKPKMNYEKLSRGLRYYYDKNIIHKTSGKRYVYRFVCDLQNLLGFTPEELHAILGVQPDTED
How it was run: as §1

SPDEF = molecular target: T9, SPDEF (Homo sapiens, UniProt O95238 1-335); conditions: protein: recombinant; tags: N-terminal GST; dsDNA, one strand shown
T9 sequence: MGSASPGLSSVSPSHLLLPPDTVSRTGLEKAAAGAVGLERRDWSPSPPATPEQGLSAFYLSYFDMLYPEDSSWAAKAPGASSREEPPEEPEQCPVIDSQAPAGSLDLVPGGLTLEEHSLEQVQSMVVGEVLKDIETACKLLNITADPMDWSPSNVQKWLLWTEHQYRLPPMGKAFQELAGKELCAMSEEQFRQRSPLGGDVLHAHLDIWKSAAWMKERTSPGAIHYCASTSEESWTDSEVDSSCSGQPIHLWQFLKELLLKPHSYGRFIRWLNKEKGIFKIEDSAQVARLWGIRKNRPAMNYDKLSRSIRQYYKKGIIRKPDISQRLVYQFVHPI
How it was run: as §1

ETV7 = molecular target: T10, ETV7 (Homo sapiens, UniProt Q9Y603 1-341); conditions: protein: recombinant; tags: N-terminal GST; dsDNA, one strand shown
T10 sequence: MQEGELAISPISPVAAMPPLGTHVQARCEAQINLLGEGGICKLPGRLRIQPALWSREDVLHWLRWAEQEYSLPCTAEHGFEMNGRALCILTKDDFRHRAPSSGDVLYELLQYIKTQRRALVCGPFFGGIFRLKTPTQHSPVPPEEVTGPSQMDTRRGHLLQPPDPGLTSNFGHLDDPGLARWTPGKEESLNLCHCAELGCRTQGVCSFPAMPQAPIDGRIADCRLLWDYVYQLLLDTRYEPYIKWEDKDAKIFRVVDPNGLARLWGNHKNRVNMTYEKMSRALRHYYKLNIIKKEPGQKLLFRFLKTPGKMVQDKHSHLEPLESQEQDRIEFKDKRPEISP
How it was run: as §1

ELF5 = molecular target: T11, ELF5 (Homo sapiens, UniProt Q9UKW6-2 1-255); conditions: protein: recombinant; tags: N-terminal GST; dsDNA, one strand shown
T11 sequence: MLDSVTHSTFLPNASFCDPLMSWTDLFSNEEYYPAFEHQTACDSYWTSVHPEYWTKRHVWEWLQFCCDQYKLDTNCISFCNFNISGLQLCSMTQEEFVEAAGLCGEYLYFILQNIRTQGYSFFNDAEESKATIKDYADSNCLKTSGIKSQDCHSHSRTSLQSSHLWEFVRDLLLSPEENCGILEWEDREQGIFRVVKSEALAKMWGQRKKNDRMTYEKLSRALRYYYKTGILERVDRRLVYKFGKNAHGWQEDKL
How it was run: as §1

ETV3 = molecular target: T12, ETV3 (Homo sapiens, UniProt P41162-2 1-143); conditions: protein: recombinant; tags: N-terminal GST; dsDNA, one strand shown
T12 sequence: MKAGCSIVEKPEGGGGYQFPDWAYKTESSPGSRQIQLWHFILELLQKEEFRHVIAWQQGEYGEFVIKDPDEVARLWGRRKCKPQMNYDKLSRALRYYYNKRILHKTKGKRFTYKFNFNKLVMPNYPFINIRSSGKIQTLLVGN
How it was run: as §1

ETV6 = ETV6 (Homo sapiens, UniProt P41212 1-452); conditions: protein: recombinant; tags: N-terminal GST; dsDNA, one strand shown
How it was run: as §1

Sequence of ETV6 (P41212 whole entry): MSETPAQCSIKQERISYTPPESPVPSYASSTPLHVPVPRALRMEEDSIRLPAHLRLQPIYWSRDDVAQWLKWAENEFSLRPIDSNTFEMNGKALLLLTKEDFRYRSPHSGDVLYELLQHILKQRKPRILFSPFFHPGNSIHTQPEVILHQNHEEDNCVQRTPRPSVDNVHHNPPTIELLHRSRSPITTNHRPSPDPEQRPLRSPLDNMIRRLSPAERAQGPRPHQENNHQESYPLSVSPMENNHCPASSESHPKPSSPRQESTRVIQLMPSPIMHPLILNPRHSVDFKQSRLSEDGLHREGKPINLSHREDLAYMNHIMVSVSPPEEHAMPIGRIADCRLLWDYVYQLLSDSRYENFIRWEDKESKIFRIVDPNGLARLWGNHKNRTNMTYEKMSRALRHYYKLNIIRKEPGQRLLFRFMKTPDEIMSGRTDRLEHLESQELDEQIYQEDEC
Sequence of ETV5 (P41161 whole entry): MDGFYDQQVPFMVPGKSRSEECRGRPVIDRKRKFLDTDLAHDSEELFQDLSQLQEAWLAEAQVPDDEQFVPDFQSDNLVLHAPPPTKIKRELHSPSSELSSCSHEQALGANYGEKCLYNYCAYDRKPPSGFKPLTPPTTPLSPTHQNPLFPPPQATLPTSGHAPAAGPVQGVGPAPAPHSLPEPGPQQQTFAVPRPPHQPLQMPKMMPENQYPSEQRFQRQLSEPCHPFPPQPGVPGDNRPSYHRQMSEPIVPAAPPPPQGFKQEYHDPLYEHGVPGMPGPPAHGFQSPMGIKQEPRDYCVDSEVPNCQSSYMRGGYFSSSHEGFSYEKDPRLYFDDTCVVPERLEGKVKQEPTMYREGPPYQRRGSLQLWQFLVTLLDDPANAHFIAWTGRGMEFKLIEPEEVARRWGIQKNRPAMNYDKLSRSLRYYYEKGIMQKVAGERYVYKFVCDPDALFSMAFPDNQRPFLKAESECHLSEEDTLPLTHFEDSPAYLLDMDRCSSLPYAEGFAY
Sequence of CRX (O43186 whole entry): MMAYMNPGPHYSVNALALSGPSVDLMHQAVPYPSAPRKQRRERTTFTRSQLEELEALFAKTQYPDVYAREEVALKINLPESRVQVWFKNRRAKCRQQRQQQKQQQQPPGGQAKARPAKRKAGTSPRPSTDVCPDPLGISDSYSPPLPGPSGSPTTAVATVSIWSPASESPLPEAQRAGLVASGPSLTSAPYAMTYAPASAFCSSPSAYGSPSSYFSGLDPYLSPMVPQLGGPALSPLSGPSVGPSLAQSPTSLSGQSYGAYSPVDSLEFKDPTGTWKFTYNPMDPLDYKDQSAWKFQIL
Sequence of ELF4 (Q99607 whole entry): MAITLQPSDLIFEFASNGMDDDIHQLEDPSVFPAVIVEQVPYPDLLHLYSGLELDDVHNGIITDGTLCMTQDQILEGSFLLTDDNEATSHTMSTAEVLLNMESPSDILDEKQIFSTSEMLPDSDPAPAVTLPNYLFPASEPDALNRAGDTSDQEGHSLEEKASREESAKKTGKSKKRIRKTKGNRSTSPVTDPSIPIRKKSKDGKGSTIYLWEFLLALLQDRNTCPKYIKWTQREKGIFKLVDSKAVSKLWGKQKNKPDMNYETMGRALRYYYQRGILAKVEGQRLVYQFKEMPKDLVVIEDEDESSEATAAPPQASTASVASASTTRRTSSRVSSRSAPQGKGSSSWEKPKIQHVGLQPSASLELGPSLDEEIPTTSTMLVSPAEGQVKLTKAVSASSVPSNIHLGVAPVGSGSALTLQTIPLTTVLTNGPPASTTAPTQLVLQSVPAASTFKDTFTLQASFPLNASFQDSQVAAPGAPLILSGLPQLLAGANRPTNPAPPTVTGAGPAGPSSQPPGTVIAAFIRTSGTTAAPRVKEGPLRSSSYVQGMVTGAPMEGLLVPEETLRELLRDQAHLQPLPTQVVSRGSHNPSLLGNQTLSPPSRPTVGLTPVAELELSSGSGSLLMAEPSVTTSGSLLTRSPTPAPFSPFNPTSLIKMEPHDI
Sequence of HSF1 (Q00613 whole entry): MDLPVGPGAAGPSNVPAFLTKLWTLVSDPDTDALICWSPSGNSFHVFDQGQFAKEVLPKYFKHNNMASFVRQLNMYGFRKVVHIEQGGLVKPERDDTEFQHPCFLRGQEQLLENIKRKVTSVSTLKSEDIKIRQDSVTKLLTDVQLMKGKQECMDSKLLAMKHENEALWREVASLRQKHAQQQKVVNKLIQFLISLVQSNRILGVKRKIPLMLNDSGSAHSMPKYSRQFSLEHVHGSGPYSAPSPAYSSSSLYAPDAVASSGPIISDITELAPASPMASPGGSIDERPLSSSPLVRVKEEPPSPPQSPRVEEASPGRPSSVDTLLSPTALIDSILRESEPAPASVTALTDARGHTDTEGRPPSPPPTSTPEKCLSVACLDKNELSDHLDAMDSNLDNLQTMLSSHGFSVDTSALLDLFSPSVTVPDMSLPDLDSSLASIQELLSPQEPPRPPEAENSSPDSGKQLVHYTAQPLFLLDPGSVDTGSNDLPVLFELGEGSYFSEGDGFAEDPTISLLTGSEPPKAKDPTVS
Sequence of ETV1 (P50549 whole entry): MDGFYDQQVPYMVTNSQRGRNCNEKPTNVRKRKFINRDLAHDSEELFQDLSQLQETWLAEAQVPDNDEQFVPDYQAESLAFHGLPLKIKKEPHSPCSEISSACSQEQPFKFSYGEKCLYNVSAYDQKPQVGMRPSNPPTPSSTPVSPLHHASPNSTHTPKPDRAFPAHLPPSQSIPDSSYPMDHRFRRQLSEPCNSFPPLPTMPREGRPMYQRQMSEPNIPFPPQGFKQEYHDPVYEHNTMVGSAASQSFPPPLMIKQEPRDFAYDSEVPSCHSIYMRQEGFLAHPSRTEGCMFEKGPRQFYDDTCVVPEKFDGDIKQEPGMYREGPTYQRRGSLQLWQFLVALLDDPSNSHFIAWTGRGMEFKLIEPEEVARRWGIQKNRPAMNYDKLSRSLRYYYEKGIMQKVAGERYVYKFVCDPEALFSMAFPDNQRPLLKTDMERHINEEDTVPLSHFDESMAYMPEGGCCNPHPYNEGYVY

## GTAAAT
FEV
  binding signal: 1.09 fold enrichment (6-mer frequency, TF over GST control)
ETV5
  binding signal: 1.13 fold enrichment (6-mer frequency, TF over GST control)
HSF1
  binding signal: 1.22 fold enrichment (6-mer frequency, TF over GST control)
SPIC
  binding signal: 1.09 fold enrichment (6-mer frequency, TF over GST control)
ELF4
  binding signal: 1.14 fold enrichment (6-mer frequency, TF over GST control)
ELK4
  binding signal: 1.14 fold enrichment (6-mer frequency, TF over GST control)
ETV2
  binding signal: 1.06 fold enrichment (6-mer frequency, TF over GST control)
ELF3
  binding signal: 1.25 fold enrichment (6-mer frequency, TF over GST control)
CRX
  binding signal: 1.32 fold enrichment (6-mer frequency, TF over GST control)
ETV1
  binding signal: 1.07 fold enrichment (6-mer frequency, TF over GST control)
ERF
  binding signal: 1.18 fold enrichment (6-mer frequency, TF over GST control)
ETV3L
  binding signal: 1.23 fold enrichment (6-mer frequency, TF over GST control)
ETS2
  binding signal: 1.18 fold enrichment (6-mer frequency, TF over GST control)
SPDEF
  binding signal: 1.13 fold enrichment (6-mer frequency, TF over GST control)
ETV7
  binding signal: 1.2 fold enrichment (6-mer frequency, TF over GST control)
ELF5
  binding signal: 1.12 fold enrichment (6-mer frequency, TF over GST control)
ETV3
  binding signal: 1.13 fold enrichment (6-mer frequency, TF over GST control)
ETV6
  binding signal: 1.18 fold enrichment (6-mer frequency, TF over GST control)
